Counter-ions that a name gives are not always drawn. ± gives the standard deviation of the averaged measurements. The full ranking holds about 1,900 compounds; the median of “normalised cell viability (NPI; 0 = phenylarsine oxide control, 1 = DMSO control)” is about 1, and the lowest 2% start at about 0.039. Many of the other results were omitted from the sample, so the lowest values are more common in it than they were.
Test system: NCI-H1944
Experiment: normalised cell viability (NPI; 0 = phenylarsine oxide control, 1 = DMSO control) (fraction of DMSO control); NCI-H1944 is a non-small cell lung cancer line; higher = more viable cells (less compound toxicity)
Settings: 6 days
[1] = glucocorticoid arm: hydrocortisone 2.75 uM co-treatment, compound 1 µM
[2] = glucocorticoid arm: hydrocortisone 2.75 uM co-treatment, compound 5 µM
[3] = glucocorticoid arm: hydrocortisone 2.75 uM pre-treated 2 days and continued, compound 1 µM
[4] = glucocorticoid arm: hydrocortisone 2.75 uM pre-treated 2 days and continued, compound 5 µM
[5] = glucocorticoid arm: vehicle, compound 1 µM
[6] = glucocorticoid arm: vehicle, compound 5 µM
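Note: CTB read-out in 384-well plates, triplicate wells, NPI normalised per plate against 1 µM phenylarsine oxide (0) and 0.1% DMSO (1) controls.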

SMILES | normalised cell viability [1] | normalised cell viability [2] | normalised cell viability [3] | normalised cell viability [4] | normalised cell viability [5] | normalised cell viability [6]
CN/C(=N\c1ccc(C2=NNC(=O)CC2C)cc1)NC#N (centres undefined) | 0.9943 ± 0.0046 | 0.992 ± 0.018 | 0.875 ± 0.22 | 0.9957 ± 0.0051 | 0.995 ± 0.005 | 0.997 ± 0.0052
CCN1C(=CC(C)=O)Sc2ccc(OC)cc21 | 0.982 ± 0.01 | 0.823 ± 0.013 | 0.994 ± 0.017 | 0.839 ± 0.021 | 1.01 ± 0.01 | 0.983 ± 0.017
Cc1cc(N2CCOCC2)cc2[nH]c(-c3c(NCC(O)c4cccc(Cl)c4)cc[nH]c3=O)nc12 (centres undefined) | 0.277 ± 0.0085 | 0.205 ± 0.011 | 0.3733 ± 0.0021 | 0.267 ± 0.0095 | 0.753 ± 0.051 | 0.263 ± 0.036
CCCCCCCCCCCCCCCC(=O)NCC(COP(=O)([O-])OCC[N+](C)(C)C)OCC (racemic) [rac-2-Ethoxy-3-hexadecanamido-1-propylphosphocholine] | 1.01 ± 0.01 | 1.09 ± 0.023 | 1.007 ± 0.0058 | 1.113 ± 0.0058 | 1.013 ± 0.0058 | 1.02 ± 0.011
CN1CCC[C@@H]1Cc1c[nH]c2ccc(CCS(=O)(=O)c3ccccc3)cc12 [Eletriptan HBr] | 1.013 ± 0.0058 | 1.03 ± 0.015 | 1.01 ± 0.01 | 1.02 ± 0.021 | 1.002 ± 0.0067 | 1.002 ± 0.0072
COc1ccccc1N1CCN(CCCCNC(=O)c2ccc3ccccc3c2)CC1 | 0.9887 ± 0.0098 | 0.984 ± 0.026 | 0.998 ± 0.014 | 0.988 ± 0.032 | 0.9913 ± 0.0029 | 0.961 ± 0.033
COc1ccc(NC(=O)c2ccc(-c3ccc(-c4noc(C)n4)cc3C)cc2)cc1N1CCN(C)CC1 | 1.006 ± 0.0063 | 0.000294 ± 0.00029 | 1.02 ± 0.01 | 0.00887 ± 0.01 | 0.9987 ± 0.0023 | 0.000181 ± 0.0015
CCCCCCCCCCCCCCCc1cccc(O)c1C(=O)O [Anacardic acid] | 1 ± 0.015 | 1.02 ± 0.0063 | 1.01 ± 0.012 | 1.02 ± 0.022 | 1 ± 0.024 | 1.01 ± 0.019
S=C(S)N1CCCC1 [Ammonium pyrrolidinedithiocarbamate] | 1 ± 0.015 | 0.994 ± 0.024 | 1.01 ± 0.018 | 1.004 ± 0.01 | 1.002 ± 0.0076 | 0.416 ± 0.095
N=c1ccn2c(n1)O[C@H]1[C@H](O)[C@@H](CO)O[C@H]12 [Ancitabine hydrochloride] | 0.16 ± 0.012 | 0.103 ± 0.012 | 0.652 ± 0.079 | 0.211 ± 0.0064 | 0.0511 ± 0.0082 | 0.0465 ± 0.00057
FC(F)c1nc2ccccc2n1-c1nc(N2CCOCC2)nc(N2CCOCC2)n1 | 0.649 ± 0.029 | 0.627 ± 0.013 | 0.603 ± 0.038 | 0.702 ± 0.054 | 0.691 ± 0.048 | 0.831 ± 0.028
Nc1cc(C(F)(F)F)c(-c2cc(N3CCOCC3)nc(N3CCOCC3)n2)cn1 | 0.6 ± 0.048 | 0.203 ± 0.0045 | 0.713 ± 0.038 | 0.411 ± 0.029 | 0.613 ± 0.059 | 0.0297 ± 0.0061
CS(=O)(=O)N1CCc2c(-c3cnc(N)nc3)nc(N3CCOCC3)nc21 | 0.528 ± 0.021 | 0.513 ± 0.01 | 0.552 ± 0.058 | 0.627 ± 0.034 | 0.491 ± 0.024 | 0.651 ± 0.064
CSc1nc(N)c2ncn([C@@H]3O[C@H](COP(=O)(O)OP(=O)(O)O)[C@@H](O)[C@H]3O)c2n1 [2-Methylthioadenosine diphosphate trisodium] | 1.007 ± 0.0058 | 1.02 ± 0.026 | 1.01 ± 0.012 | 1.06 ± 0.082 | 0.9917 ± 0.0072 | 1 ± 0.017
C[C@@H]1C(=O)O[C@H]2C[C@@]34[C@H]5C[C@@H](C(C)(C)C)[C@]36[C@@H](OC(=O)[C@@H]6O)O[C@@]4(C(=O)O5)[C@]21O [Ginkgolide A] | 0.9947 ± 0.0084 | 0.986 ± 0.01 | 0.994 ± 0.016 | 0.997 ± 0.02 | 1.002 ± 0.0072 | 0.9947 ± 0.0051
CCc1c(C(=O)NCCc2ccc(N3CCCCC3)cc2)[nH]c2ccc(Cl)cc12 | 1.01 ± 0.018 | 0.993 ± 0.021 | 1.027 ± 0.0058 | 0.999 ± 0.011 | 1 ± 0.0095 | 0.982 ± 0.012
NCC=CC(=O)O (stereo in doubt) [cis-4-Aminocrotonic acid] | 0.992 ± 0.0092 | 0.993 ± 0.015 | 0.9857 ± 0.0042 | 0.9765 ± 0.0092 | 0.973 ± 0.0079 | 0.9753 ± 0.0086
C[C@H]1C[C@H]2[C@@H]3CCC4=CC(=O)C=C[C@]4(C)[C@@]3(Cl)[C@@H](O)C[C@]2(C)[C@@]1(O)C(=O)CO [Beclomethasone] | 0.998 ± 0.0017 | 1.02 ± 0.01 | 1.01 ± 0.01 | 1 | 0.803 ± 0.031 | 0.738 ± 0.039
CCCCN(Cc1ccc(C(=O)NO)cc1)C(=O)Nc1ccccc1 [Nexturastat A] | 0.949 ± 0.017 | 0.9863 ± 0.0097 | 0.97 ± 0.02 | 0.963 ± 0.027 | 1.001 ± 0.009 | 0.967 ± 0.014
CC(C)[C@H](C(=O)Nc1ccc(C(=O)NO)cc1)c1ccccc1 | 0.752 ± 0.021 | 0.00258 ± 0.00047 | 0.897 ± 0.021 | 0.00754 ± 0.0016 | 0.172 ± 0.0081 | 0.00052 ± 0.00049
N#CC(=C(/N)Sc1ccccc1N)/C(C#N)=C(\N)Sc1ccccc1N | 1.02 ± 0.011 | 1.08 ± 0.025 | 0.976 ± 0.016 | 1.01 ± 0.027 | 1.023 ± 0.0058 | 1.02 ± 0.015
CC#CCOC(=O)c1c(C)nc2sc3c(c2c1N)CCC(O)C3 (centres undefined) | 1.02 ± 0.021 | 1 ± 0.019 | 1.03 ± 0.038 | 1.03 ± 0.017 | 1.013 ± 0.0058 | 1.013 ± 0.0058
COC1=C(OC)C(=O)c2ccccc2C1=O [2,3-Dimethoxy-1,4-naphthoquinone] | 0.994 ± 0.01 | 0.905 ± 0.047 | 0.994 ± 0.0066 | 0.956 ± 0.01 | 0.997 ± 0.0027 | 0.8913 ± 0.0032
CCCCCC[C@@H]([C@@H](C)O)n1cnc2c(N)ncnc21 [erythro-9-(2-Hydroxy-3-nonyl)adenine hydrochloride] | 0.999 ± 0.001 | 0.992 ± 0.024 | 0.987 ± 0.012 | 0.997 ± 0.023 | 0.973 ± 0.0053 | 0.9777 ± 0.0055
